# Source: PubChem BioAssay
# Pf growth 48h: P. falciparum growth inhibition at 48 hours (one generation). Potency, µM (titrated, usually from 28.7 µM), for inactives: at the highest dose activity change, negative = inhibition, usual class: inhibitors. AID 504832. P. falciparum luciferase growth in erythrocytes, 48 h. 5.9% of 310,000 active
#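 In quantitative HTS format, infected erythrocytes bearing luciferase-reporter parasites were treated for a single generation at 37 C. Luminescence after adding detection reagent served as the growth measure.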
# AMA1-RON2 inh: inhibitors of Plasmodium falciparum AMA1-RON2 interaction; AlphaScreen AMA1-biotinylated RON2 peptide binding; Potency, µM (series often up to 58.2 µM), inactives show at the top dose activity change, negative = inhibition, actives largely listed as inhibitors; 0.2% of 360,000 active; AID 720542;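 further: 0% = vehicle wells and -100% = peptide control; nearly all actives have a fitted effect of over 45% in size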
#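 AMA1 (3D7) with his tag at 25 nM final met compounds first, then biotinylated RON2 peptide at 25 nM; detection used donor plus acceptor beads, 10 µg/mL apiece, read by AlphaScreen after 30 min at room temperature.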
# Pf growth 96h: P. falciparum growth inhibition at 96 hours. Potency, µM (top dose mostly 28.7 µM), without a hit: at the top dose activity change, negative = inhibition, actives largely listed as inhibitors. P. falciparum luciferase reporter growth, 96 h. 6.9% of 320,000 active
#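 Compounds incubated with erythrocytes infected by luciferase-expressing P. falciparum (2% hematocrit, 0.05% parasitemia final) for 96 hours, 37 C in 5% CO2. Growth inhibition scored as decreased luciferase luminescence.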
# HCV inhibitor: blocks hepatitis C virus. Potency, µM (titrated, usually from 41.8 µM), for the others: top-dose activity change, negative = inhibition, hits mostly inhibitors. AID 651820. Huh7.5.1 HCVcc-Cre infection, luciferase reporter, 44 h. 3.4% of 340,000 active
#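 Infectious HCVcc-Cre (~0.5 moi) was added to cells just after compound, with cells seeded 4 h earlier at 1,000 per well. Luciferase activity after 44 h culture reported infection; substrate was incubated 15 min at room temperature before reading.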
# * hit, by the source's call; i = inactive; ? = inconclusive; . = no result given; [ ] = dose if it differs, or a comment. Rows were chosen to be rich in hits. Some 11% of all compounds tested hit in one or more screens of this group. The call rests on the fitted dose curve; in most records, active means well fitted curve in the direction sought with a large enough effect; inconclusive means small, poorly fitted or top-dose-only effect, or another doubt; inactive means no such curve, though single readings can be large; an effect the other way counts as inactive or inconclusive. Unless noted, on the % scale 0 is the no-effect control and ±100 the full control effect; potency means the concentration at half of the fitted maximal effect.
SMILES,Pf growth 48h,AMA1-RON2 inh,Pf growth 96h,HCV inhibitor
O=[N+]([O-])c1ccccc1-c1ccc(C(=S)N2CCCC2)o1,i,0%,-187%,?
COc1ccc(N(CCCN2C(=O)c3cccc4cccc(c34)C2=O)C(=O)c2ccncc2)cc1,2.3µM*,-10%,1.5µM*,5%
CC(=O)N1c2ccc(S(=O)(=O)N3CCCC3C(=O)Nc3cccc(F)c3)cc2CC1C (stereo not drawn),?,-2%,?,-12%
CC(=O)NC(C)(c1ccccc1)c1nc(-c2cccc(C#N)c2)cs1 (stereo not drawn),.,-7%,.,.
O=C(Nc1nc(COc2ccccc2)cs1)c1ccccc1F,42%,-9%[11.6 µM],73%,?
O=C(c1ccccc1)N1N=C(c2ccccc2)CC1c1ccccc1[N+](=O)[O-] (stereo not drawn),?,5%,1.7µM*,10%
CCOC(=O)c1cnc2ccc(C(=O)OC)cc2c1Nc1ccc(C(=O)O)cc1,?,0%,28%,0%
CCOC(=O)N1CCC(NC(=O)c2ccc3c(c2)N=C(CC)c2cc(C)ccc2S3)CC1,?,7%,-5%,3.2µM*
NNC(=O)COc1ccc(-c2nccc(-c3ccc(F)cc3)n2)cc1,?,74%,12µM*,-28%
CC1(C(=O)Nc2cccc(NS(C)(=O)=O)c2)Cc2c(-c3ccc(C(N)=O)cc3)ccnc2O1 (stereo not drawn),.,4%,.,.
Cc1ccc(C)c(Cn2c(CN(C)Cc3ccccc3)nc3c2c(=O)n(C)c(=O)n3C)c1,.,2%,13µM*,?
Cc1cc(C)c(NC(=S)N(Cc2cccnc2)Cc2ccco2)c(C)c1,14%,-9%,-1%,?
COC(=O)c1c(C)[nH]c(C(=O)OCC(=O)c2c(N)n(CC(C)C)c(=O)n(C)c2=O)c1C,.,-1%,.,4µM*
CC[C@]1(C(=O)OC)[C@H]2C(=O)N(C)C(=O)[C@H]2[C@H]2CN=C(SC)N21,.,-1%,.,14%
CCC(=O)N1CCC2(CC1)Oc1ccc(Cl)cc1C(=O)C21CC(c2ccccc2)=NO1 (stereo not drawn),?,11%,?,-10%
CC1CN(c2sc(S(C)(=O)=O)nc2S(=O)(=O)c2ccc(Cl)cc2)CC(C)O1 (stereo not drawn),-12%,11%,?,17%
COc1cc(OC)cc(-c2c(-c3cccs3)c3cc(-c4ccn[nH]4)ccc3n2C)c1,4.7µM*,-13%,?,?
N#Cc1nc(COc2ccccc2)oc1NCCCn1ccnc1,?,-23%,?,4%
C=C(C)COc1ccc(-c2ncncc2Oc2ccc(OC)cc2)c(O)c1,3.7µM*,33%,.,-28%
